The structures appear in SMILES notation. This is part of a sample that, as a whole, favours compounds with a hit. Of some 83,000 tested, about 20% had one in any assay.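 Values shown are percent growth following 48 h exposure of cells in 96-well plates to a single concentration of compound; below 10 was considered active.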 The source made the active and inactive calls.

Data on 27 compounds can be found in PubChem BioAssay (NCI).

In the assay the test system is HL-60(TB) leukemia. Kind of assay: NCI-60 one-dose screen, 48 h (100 = growth as untreated, 0 = no growth, -100 = all killed). Particulars: 10 µM unless noted.
For the compound `Cc1c(C(N)=O)sc2nc(C)n(/N=c3\scc(-c4ccccc4)n3Cc3ccccc3)c(=O)c12`, the growth was -35.8% (active).
In the case of `Cc1ccc(CC#N)cc1C`, the growth is 116% (inactive).
For `O=C(Nc1ncccc1OCc1ccccc1)NC1CCCCCC1`, the growth is 57.7% (inactive).
For `COc1cc(-c2nc3cc(Cl)c(Cl)cc3[nH]2)ccc1OCC(=O)N=Nc1c(O)[nH]c2ccccc12`, the growth was -51.5% (active).
Consider `COc1ncnc2[nH]cc(CN3CCN(c4ccc(F)cc4)CC3)c12`, for which the growth was 101% (inactive).
For the compound `Cc1ccc(C2=NN(c3ccc(S(=O)(=O)NC(=O)NCc4ccccc4)cc3)C(c3ccc(N(C)C)cc3)C2)c(C)c1` (configuration not stated), the growth is -1.6% (active).
For `CC(=O)OC1CC2C(C)(C)CCC[C@]2(C)C2=C1C(O)=C(C(C)C)C(=O)C2=O` (some centres not stated), the growth is 3.12% (active).
Turning to `O=C(O)c1cn(C2CC2)c2cc(N3CCN(C(=O)CSc4nnc(-c5ccc(Cl)cc5)n4-c4ccccc4)CC3)c(F)cc2c1=O`, the growth is 91.1% (inactive).
Then `COc1cc(/C=C/c2cc(/C=C/c3ccc(O)c(OC)c3)n(C(=O)Cc3ccccc3)n2)ccc1O`, with -9.93% (active); and `CCC1NC(=O)c2cc(S(N)(=O)=O)c(Cl)cc2N1` (configuration not stated), with 120% (inactive).
For the compound `C=C1C(=O)O[C@H]2[C@H]1CC/C(COC(=O)NCc1cn(C)c3ccccc13)=C\CC[C@@]1(C)O[C@@H]21`, the growth was -48.5% (active).
As for `O=[N+]([O-])c1cc([N+](=O)[O-])c(NN=C(c2ccc(O)cc2)c2ccc(O)cc2)cc1Cl`, the growth is 12.7% (inactive).
For the compound `CN(C)CCCN(c1nc(C(Cl)(Cl)Cl)ns1)c1nc(C(Cl)(Cl)Cl)ns1`, the growth was 24.4% (inactive).
Consider `O=C(N/N=C/c1c(Cl)cccc1Cl)c1ccccc1Nc1ccnc(C(F)(F)F)c1`, for which the growth was 96.5% (inactive).
For `COc1ccc(Br)cc1NC(=O)Nc1cccc2c1ccn2Cc1ccnc(N)c1`, the growth was 10.5% (inactive).
Turning to `COc1ccc2c(c1)c(-c1nc(-c3c[nH]c4ncccc34)cs1)cn2CCO`, the growth was 58% (inactive).
With `OCc1ccccc1F`, the growth is 135% (inactive).
With `COc1ccc(OC)c(/C=C/C(=O)N/N=C/c2ccccc2)c1`, the growth was 46.3% (inactive).
As to `CC(SC(C)C(=O)N/N=C/c1cccc(Cl)c1)C(=O)N/N=C\c1cccc(Cl)c1` (configuration not stated), the growth is 82.8% (inactive).
Turning to `Cc1ccccc1NC(=O)NC(CC(N)=O)c1ccc2c(c1)nc(-c1cccc(Oc3ccc(C(C)(C)C)cc3)c1)n2CCCN1CCCCC1C` (configuration not stated), the growth was -3.28% (active).
On to `COc1cc(C(=O)N(C(C)C)C2CCCCC2)cc(OC)c1OC`, for which the growth was 96.7% (inactive).
Then `CN1C2C=CC(=O)C1C1C(=O)N(c3ccccc3)C(=O)C12` (configuration not stated), with 55.7% (inactive); and `COc1cc(-c2ccc(-[n+]3nc(-c4ccc([N+](=O)[O-])cc4)nn3-c3ccc([N+](=O)[O-])cc3)c(OC)c2)ccc1-[n+]1nc(-c2ccc([N+](=O)[O-])cc2)nn1-c1ccc([N+](=O)[O-])cc1`, with 14.2% (inactive).
Regarding `CCN(CC)CCNc1ccc([N+](=O)[O-])c2sc3ccccc3c(=O)c12`, the growth is 17% (inactive).
`CCCCCCCCCCC[C@@H](C[C@H]1OC(=O)[C@H]1CCCCCC)OC(=O)[C@@H](CC(C)C)NC=O`: the growth was -3.28% (active).
Consider `CCNC(=O)Oc1ccc(/C(=C(\C)c2ccccc2)c2ccc(OCCN3CCCCC3)cc2)cc1`, for which the growth was 45.5% (inactive).
For `COc1ccc2c(c1)c(-c1ccc(-c3cn(C)c4ccc(OC)cc34)[nH]1)cn2C`, the growth is -24.7% (active).
